Most compounds without a hit are left out; they make up all but 7.5% or so of the library.
Rab9 prom act: activates the Rab9 promoter. 2.8% of 320,000 active. Potency, µM (doses to about 9.22 µM), for the others: top-dose activation, negative = inhibition, most hits filed as activators. Huh7 Rab9 promoter-luciferase reporter, luminescence, 24 h; further: % of control where 0% means no effect; nearly all actives have a fitted effect of over 60% in size
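Steps: seed 1500 Huh7 Rab9-luc cells per well, rest 2 h at 37 °C; add compound in DMSO; incubate 24 h; add luciferase reagent, 10 min ambient; read luminescence.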
ELG1 genotoxic: induces genotoxicity in HEK293T cells with luciferase-tagged ELG1; 1.3% of 330,000 active; HEK293T ELG1-luciferase reporter, luminescence, 16 h; Potency, µM (titrated, usually from 46 µM), without a hit: at the top dose activity change, positive = activation, hits mostly activators; AID 504466; further: % of control where 0% means no effect; nearly all actives have a fitted effect of over 60% in size
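Genotoxicity was scored as increased ELG1-luciferase reporter signal, measured by ONE-Glo luminescence (30 min, room temperature). Compound or vehicle exposure of the HEK293T reporter cells lasted 16 hr at 37°C.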
KinaseGlo FLuc: Kinase-Glo luciferase inhibition (counter-screen); Kinase-Glo luciferase, ATP luminescence, 8 min; Potency, µM (top dose mostly 38.3 µM), inactives show at the highest dose activity change, negative = inhibition, hits mostly inhibitors; 0.28% of 200,000 active; AID 1379; further: on the % scale 0 is the no-effect control and ±100 the full control effect; nearly all actives have a fitted effect of over 60% in size
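Luminescence was the read-out, taken after 8-minute incubation at ambient temperature. Luciferase turned over luciferin with 10 uM ATP in imidazole pH 7.2 buffer containing KCl, MgCl2, Tween 20 and BSA.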
FLuc modulator: inhibits or activates purified firefly luciferase, miR-21 counter-screen. 6.9% of 360,000 active. P08659. purified FLuc, Km substrates, luminescence inhibition. Potency, µM (series often up to 57.5 µM), for the others: top-dose activity change, negative = inhibition, usual class: inhibitors;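 further: plate controls were vehicle for no effect and reference inhibitor for full effect; nearly all actives have a fitted effect of over 55% in size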
Target sequence (P08659 whole entry, looked up): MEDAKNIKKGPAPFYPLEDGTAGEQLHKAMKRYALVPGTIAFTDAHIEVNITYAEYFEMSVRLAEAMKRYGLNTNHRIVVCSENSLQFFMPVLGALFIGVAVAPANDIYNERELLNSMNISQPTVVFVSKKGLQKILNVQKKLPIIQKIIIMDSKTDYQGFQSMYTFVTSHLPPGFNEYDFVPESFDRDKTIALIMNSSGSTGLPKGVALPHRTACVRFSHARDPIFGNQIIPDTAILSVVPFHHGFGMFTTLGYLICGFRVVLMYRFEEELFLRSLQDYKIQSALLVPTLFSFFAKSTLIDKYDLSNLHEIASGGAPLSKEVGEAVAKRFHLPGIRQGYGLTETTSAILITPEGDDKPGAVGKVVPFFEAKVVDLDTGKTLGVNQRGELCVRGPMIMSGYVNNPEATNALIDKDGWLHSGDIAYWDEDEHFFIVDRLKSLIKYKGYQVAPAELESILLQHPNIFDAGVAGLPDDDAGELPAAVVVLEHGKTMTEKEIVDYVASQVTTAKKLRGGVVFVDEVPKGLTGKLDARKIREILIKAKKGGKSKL
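Purified P. pyralis luciferase (10nM final) with 10uM D-luciferin and 10uM ATP (Km levels) in 50mM Tris acetate pH 7.5, 10mM Mg acetate, 0.01% Tween-20, 0.05% BSA; qHTS 6-point titration, ~60 µM downward; luminescence read.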
NPC1 promoter act: activates the NPC1 promoter. Huh7 NPC1 promoter luciferase reporter, 24 h. Potency, µM (titrated, usually from 9.22 µM), inactives show at the top dose activation, usual class: activators. 2.4% of 320,000 active. AID 485313; further: % of control where 0% means no effect; nearly all actives have a fitted effect of over 60% in size
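In 1536-well qHTS, Huh7 cells harboring an NPC1 promoter–luciferase construct received compound for 24 h; activation was quantified by luminescence following luciferase reagent addition.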
SMN2 splice up: increases expression of the SMN2 splice variant; HEK293 SMN2-luciferase splicing reporter, luminescence, 30-36 h; Potency, µM (series often up to 46.1 µM), inactives show at the highest dose activity change, positive = activation, hits mostly activators; 2.8% of 210,000 active; AID 1458; further: % of control where 0% means no effect; nearly all actives have a fitted effect of over 55% in size
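HEK293 cells carry an SMN2 […]–luciferase reporter in which exon 7 inclusion puts luciferase in frame. Cells were plated 10-12 h before compound addition, then incubated 30-36 h at 37C. ONE-Glo luminescence was read; sodium butyrate at 4.5 mM final served as control.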
Active calls of the source: *; ? = inconclusive; · = not tested or not shown. The call rests on the fitted dose curve; in most records, active means well fitted curve in the direction sought with a large enough effect; inconclusive means small, poorly fitted or top-dose-only effect, or another doubt; inactive means no such curve, though single readings can be large; an effect the other way counts as inactive or inconclusive. Potency means the concentration at half of the fitted maximal effect.

SMILES | Rab9 prom act | ELG1 genotoxic | KinaseGlo FLuc | FLuc modulator | NPC1 promoter act | SMN2 splice up
C=CCNC(=S)Nc1cccc(N)c1 | -5% | 1% | 0% | 0% | 6% | 5%
Nc1c(-c2ccccc2)cnn1-c1ccccc1 | 3.5µM* | ? | · | 11µM* | 3.2µM* | ·
COc1cn(-c2ccccc2)nc1C(=O)Nc1ccc(C)cc1Cl | 14% | 27% | · | 6.7µM* | 1% | ·
Cc1cccc2cc(-c3nc4ccc(C(=O)O)cc4[nH]3)c(=O)oc12 | ? | ? | · | 0.43µM* | ? | ·
CCOC(=O)c1cnn(-c2cc(C)c3ccccc3n2)c1N | -31% | 7% | -4% | 8.5µM* | ? | 1%
O=C(NC(=S)Nc1ccc(CN2CCOCC2)cc1)c1ccco1 | ? | ? | · | 17µM* | 20% | ·
O=C(CSc1nnc(SCc2ccccc2)s1)N/N=C/C=C\c1ccco1 | -7% | -2% | -1% | ? | -2% | -4%
COc1cccc(CNC(C)(C)CO)c1OCc1ccc(Cl)cc1 | -5% | -8% | -2% | 6% | -2% | -17%
COc1ccc(-c2nsc3c(N4CCN(S(=O)(=O)c5ccccc5F)CC4)ncnc23)cc1 | 1% | 2% | 0% | -15% | 1% | -13%
O=C(O)c1cccc(NC(=S)NCc2ccccc2)c1 | ? | 2% | 0% | 15µM* | 16% | ·
Cc1ccn2c(Nc3ccc4c(c3)OCCO4)c(-c3ccc(C)o3)nc2c1 | · | · | · | 13µM* | · | ?
CC(C)(C)NC(=O)CSc1nnc(NC(=O)c2ccccc2Cl)s1 | 11% | 7% | -7% | 17µM* | 10% | 15%
COC(=O)c1sc(-c2ccc(Cl)cc2)cc1N | 2.5µM* | ? | · | 6.7µM* | 2.2µM* | ·
CCN(CC)CCN1C(=O)C(=O)/C(=C(/O)c2ccc(OC(C)C)cc2)C1c1cccs1 (stereo unspecified) | ? | 11% | · | ? | 24% | ·
COC(=O)c1ccccc1NC(=O)CSc1ccc(C)cc1 | 7% | 1% | 0% | -14% | -2% | 4%
COc1ccc2cc3cc(C(=O)N(C)C4CCCCC4)oc3nc2c1 | 2.2µM* | ? | · | 7.6µM* | 2.2µM* | ·
Cn1ccnc1SCC(=O)c1cc2ccccc2o1 | ? | ? | 8% | 9.5µM* | ? | 3%
CC(=O)Nc1ccc(NC(=O)/C=C/c2ccccc2)cc1 | 6% | -6% | 11% | ? | 4% | 7%
Cc1ccc(C(=O)Nc2cccc(C(=O)N3CCN(C)CC3)c2)cc1 | 4.5µM* | ? | -15% | 9.5µM* | 3.2µM* | 11µM*
COc1ccc(-c2cc(-c3ccc(C)cc3)n[nH]2)c(O)c1 | 1.3µM* | ? | · | 4.8µM* | 1.3µM* | ·
CCOc1nc(-c2ccc(C)cc2)ccc1-c1noc(-c2cccnc2)n1 | -2% | 1% | 0% | 1% | 0% | ·
COc1ccc(-n2nc(C(=O)Nc3nc4ccc(OC)cc4s3)c3ccccc3c2=O)c(OC)c1 | 0% | 8% | 1% | 5% | -6% | -8%
CN(C(=O)CSc1nc2ccccc2c(=O)n1-c1ccccc1Cl)C1CCS(=O)(=O)C1 (stereo unspecified) | · | 10% | · | · | · | ·
Clc1ccc(Cc2ccc(SCc3ccccc3)nn2)c(Cl)c1 | -1% | -5% | 0% | -9% | -3% | -1%
O=C(N/N=C/c1ccc2c(c1)OCO2)c1ccc(NS(=O)(=O)c2cccs2)cc1 | 18% | 4% | -1% | 9.5µM* | 9% | 13%
SMILES | Rab9 prom act | ELG1 genotoxic | KinaseGlo FLuc | FLuc modulator | NPC1 promoter act | SMN2 splice up
CCCc1cc(C(=O)Nc2ccc(C)cc2)no1 | 4.5µM* | ? | -2% | 3.4µM* | ? | 8%
CCOC(=O)CNC(=O)CSc1nnc(NC(=O)c2ccccc2Cl)s1 | ? | ? | -8% | 11µM* | 24% | ?
Cn1c(=O)c(C(=O)COC(=O)c2cc(-c3ccccc3)nc3ccccc23)c(N)n(Cc2ccccc2)c1=O | -9% | 0% | -2% | -7% | -12% | -9%
CCN(c1ccc(OC)cc1)S(=O)(=O)c1ccc2[nH]c(=O)ccc2c1 | · | · | · | 5.4µM* | · | ·
COc1ccc(CNC(=O)c2cc3c(=O)oc4ccc(C)cc4c3s2)c(OC)c1 | · | · | · | -2% | · | 2%
O=C(Nc1ccc(-c2ccc(N3CCCCC3)nn2)cc1)c1ccco1 | 2.8µM* | ? | · | 4.8µM* | ? | ·
CN1CCc2c(sc(/N=C/c3cc(Cl)ccc3O)c2C#N)C1 | ? | 16µM* | · | 2.4µM* | 18% | ·
COc1ccc(C(=O)/C=C/c2ccc(O)cc2)cc1 | 3% | 7% | · | 8.5µM* | -3% | ·
COc1ccc(-c2cc(-c3ccccc3)nc3ncnn23)cc1 | -30% | -13% | -3% | -3% | -4% | -46%
CCOc1ccc(OCCSc2nnnn2-c2ccccc2)cc1 | 6% | 6% | 1% | ? | 9% | ·
COCCNC(=O)c1ccc(C)cc1C | -8% | 0% | 3% | -1% | 0% | 5%
Cc1ccc(C)c(N2CCN(S(=O)(=O)c3cc(C(=O)Nc4ccc(Oc5ccccc5)cc4)ccc3F)CC2)c1 | · | · | · | -7% | · | ·
CCCc1ccc(-c2cc(C(=O)NCCc3ccc(S(N)(=O)=O)cc3)c3ccccc3n2)cc1 | 2.8µM* | 1% | -12% | 0.67µM* | ? | ?
CCn1cnc2sc(C(=O)Oc3cccc(C)c3)c(C)c2c1=O | ? | 18µM* | 0% | ? | ? | -14%
O=C(CC1C(=O)N(c2ccc(F)cc2)C(=O)N1Cc1ccc2c(c1)OCO2)Nc1ccc(Cl)cc1 (stereo unspecified) | · | · | · | ? | · | 8%
COc1ccc(C(CNC(=O)c2ccccc2SC)N(C)C)cc1 (stereo unspecified) | 1% | 0% | -2% | -8% | 0% | 6%
COc1ccc(N(C(=O)c2ccccc2F)S(=O)(=O)c2ccc3c(c2)n(C)c(=O)n3C)cc1 | · | · | · | -2% | · | 5%
O=C(COC(=O)c1ccco1)Nc1ccc([N+](=O)[O-])cc1Cl | 0% | 8% | · | -3% | -2% | ·
O=C(CSc1ncn[nH]1)c1cc2ccccc2o1 | 19% | 3% | 0% | ? | -3% | -2%
CC(CNc1nc2ccccc2c2nc(-c3ccccc3)nn12)c1ccccc1 (stereo unspecified) | · | · | · | -5% | · | -5%
O=C(N=Nc1c(O)n(Cc2ccccc2)c2ccccc12)c1ccc(O)cc1 | ? | ? | -2% | 0.95µM* | ? | ?
Cc1nn(CCCC(=O)NCc2ccc(F)cc2)c(=O)c2c1sc1ccccc12 | · | · | · | -21% | · | ·
COc1cc(NC(=O)c2c(OC)cccc2OC)ccc1NC(=O)c1cc2ccccc2o1 | ? | 15µM* | · | ? | ? | ·
Oc1ccc(C=Nc2ccc(N3CCOCC3)cc2)c(O)c1 | -4% | -1% | -8% | 17µM* | 11% | 4%
